# DT40 TDP1 CPT – DT40-hTDP1 cell growth loss with CPT | chicken DT40 Tdp1-/-;hTDP1 cells + 20 nM CPT, ATP luminescence, 48 h | Potency, µM (doses to about 46.2 µM), usual class: inhibitors | 12% of 420,000 active | AID 686979; note: nearly all actives have a fitted effect of over 55% in size
#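 Chicken DT40 Tdp1-/- cells stably complemented with human TDP1 were seeded at 400 cells/well in medium containing 20 nM camptothecin, exposed to pin-transferred compounds, and grown at 37 °C for at least 48 hr. Viability was read as ATP luminescence.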
# HT1080-NT tox – kills 2HG-producing HT-1080-NT fibrosarcoma cells. HT-1080-NT fibrosarcoma viability, CellTiter-Glo ATP luminescence, 48 h. Potency, µM (doses to about 46.1 µM), hits mostly cytotoxic. 1.6% of 360,000 active. AID 686970;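 note: NT is the 2HG producing partner of a matched IDH1 knockdown line; nearly all actives have a fitted effect of over 55% in size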
#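 Viability by CellTiter-Glo luminescence after 48 h compound exposure at 37C of HT-1080-NT cells (750/well, RPMI, 5% FBS). % activity scaled between DMSO wells and medium-only wells, then curve-fitted and categorized by curve class.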
# TDP1 cell noCPT – qHTS for Inhibitors of human tyrosyl-DNA phosphodiesterase 1 (TDP1): qHTS in cells in absence of CPT; DT40 Tdp1-/- hTDP1 cells, no CPT, ATP luminescence, 48 h; Potency, µM (highest dose often 46.2 µM), actives largely listed as inhibitors; 15% of 420,000 active; AID 686978, 2013; note: nearly all actives have a fitted effect of over 55% in size
#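 Readout: luminescence from CellTiter-Glo after 30 min in the dark at RT. Cells: DT40 Tdp1-/- with stable hTDP1, 400/well. Exposure: compounds alone, ≥48 hr, 37 °C.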
# HT1080 IDH1KD tx – toxicity to HT-1080 IDH1 knockdown cells (counter line); Potency, µM (doses to about 46.1 µM), hits mostly cytotoxic; AID 686971; HT-1080 IDH1 knockdown viability, ATP luminescence, 48 h; 2% of 360,000 active
#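 HT-1080-IDH1KD cells (IDH1 knocked down), 750/well in RPMI with 5% FBS, treated with compound 48 h at 37 degrees C. Viability by CellTiter-Glo luminescence, normalised to DMSO and no-cell wells; concentration-response curves classed.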
# ALOX12 inh – blocks human arachidonate 12S-lipoxygenase; P18054; purified 12hLO, xylenol orange hydroperoxide absorbance; Potency, µM (series often up to 108 µM), usual class: inhibitors; 1.1% of 580,000 active
# Target sequence (P18054 whole entry, looked up): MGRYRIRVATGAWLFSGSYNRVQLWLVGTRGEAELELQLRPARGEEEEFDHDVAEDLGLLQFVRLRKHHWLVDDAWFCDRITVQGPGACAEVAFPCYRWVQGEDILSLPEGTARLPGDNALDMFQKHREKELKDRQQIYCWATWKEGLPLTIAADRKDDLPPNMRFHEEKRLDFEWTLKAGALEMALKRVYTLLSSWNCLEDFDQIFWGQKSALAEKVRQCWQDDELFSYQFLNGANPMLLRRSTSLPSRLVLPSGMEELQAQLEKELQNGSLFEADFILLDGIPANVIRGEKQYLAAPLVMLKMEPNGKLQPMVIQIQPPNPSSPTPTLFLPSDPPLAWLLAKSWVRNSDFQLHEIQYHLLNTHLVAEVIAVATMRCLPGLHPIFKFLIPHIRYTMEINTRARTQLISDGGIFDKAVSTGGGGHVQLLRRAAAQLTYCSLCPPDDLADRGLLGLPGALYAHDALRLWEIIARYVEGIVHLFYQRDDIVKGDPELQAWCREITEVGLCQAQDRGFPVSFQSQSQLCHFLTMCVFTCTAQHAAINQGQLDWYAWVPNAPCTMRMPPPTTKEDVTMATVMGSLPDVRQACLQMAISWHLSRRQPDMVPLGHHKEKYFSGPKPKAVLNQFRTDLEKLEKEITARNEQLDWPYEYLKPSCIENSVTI
#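 Hydroperoxide product was detected by ferrous iron/xylenol orange as the 573 to 405 nm absorbance ratio. Arachidonic acid at 40 uM (final) was turned over for 30 min at room temperature by 150 nM human 12hLO, pH 7.0 Hepes buffer, after 15 min compound preincubation.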
# IL1B secr inh – inhibitors of inflammasome signaling (IL-1 beta secretion); activity change, % at 57.5 µM; THP-1 LPS/ATP IL-1B secretion, AlphaLISA, 16 h; stronger effect = lower value; 4.7% of 360,000 active; in the data active = activity change below about -50%; inconclusive = mostly about -30% to -49%
#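 Secreted IL-1B measured by AlphaLISA bead assay after 16 h compound exposure of THP-1 cells; compounds (final up to 57.5 uM) added 1 h before LPS (250 ng/mL) and ATP (1.25 mM) stimulation; lower signal means less secretion.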
# Hits are given with their value; n = inactive; u = inconclusive; x = no result shown; ! = not active in a repeat. This is one part of a sample in which hits are shown more often than they occur. Unless noted, calls come from the whole dose curve; as a rule, active = well fitted curve in the direction sought with a large enough effect; inconclusive = small, poorly fitted or top-dose-only effect, or another doubt; inactive = no such curve, though single readings can be large; an effect the other way counts as inactive or inconclusive.
SMILES,DT40 TDP1 CPT,HT1080-NT tox,TDP1 cell noCPT,HT1080 IDH1KD tx,ALOX12 inh,IL1B secr inh
O=C(NC(=S)Nc1nc(-c2ccccc2)cs1)c1ccco1,u,n,n,n,n,n
O=C(O)c1ccc(N=NNc2cccc([N+](=O)[O-])c2)cc1,n,n,u,n,n,n
C#CCNC(=O)C[C@@H]1O[C@H](CNC(=O)c2cccc(F)c2)[C@@H](O)[C@H]1O,x,x,x,x,n,x
CCOC(=O)N1CCN(CC(=O)Nc2ccccc2C(=O)Nc2ccccc2)CC1,u,n,u,n,n,n
CC(C)Cn1nc(C(=O)Nc2cccc(C(=O)NC3CC3)c2)c2ccccc2c1=O,u,n,18µM,n,n,n
Cc1sc2nc(CN(Cc3cccs3)C(=O)NC3CCCCC3)[nH]c(=O)c2c1C,23µM,u,u,u,n,u
COc1ccccc1-c1c(C)nn2c(-c3ccccc3)cc(C)nc12,14.6µM,n,20.6µM,n,n,-70.3
COc1ccc(NC(=O)N2c3ccccc3CC2c2nc(C(C)C)no2)cc1OC (configuration not stated),x,x,x,x,n,x
Cc1ccc(-c2csc(NCCn3c(C(F)(F)F)nc4ccccc43)n2)cc1,u,u,u,n,n,n
COc1ccc(OC)c(NC(=O)CSc2ccc(-c3sc(C)nc3C)nn2)c1,15µM,x,13µM,x,n,x
COc1ccc([C@H]2CC(=O)C=C(c3ccc(SC)cc3)C2)cc1OC,9.2µM,n,14.6µM,n,n,n
COc1ccc(-c2nc(C)c(CCNC(=O)C(=O)Nc3ccc(F)cc3F)s2)cc1OC,x,x,x,x,n,x
Cc1ccc2oc(C(=O)NCC(c3ccco3)N(C)C)c(C)c2c1 (configuration not stated),u,n,4.11µM,n,n,n
COC(=O)[C@]12CCCCC=C1N(Cc1ccco1)C(=O)[C@H](CC(=O)NCc1cccc3ccccc13)C2,u,n,u,n,u,n
O=S1(=O)N=C(Nc2nc3c(s2)CCCC3)c2ccccc21,6.5µM,n,5.2µM,n,n,n
CCN(C(=O)CSc1ccccn1)C1CCCCC1,10µM,n,15µM,n,n,n
O=C(N/N=C/C(Cl)=C\c1ccccc1)c1cccs1,u,n,9.2µM,u,n,n
O=C(CN1CCCCCC1=O)NC1CCCc2nc(-c3cccnc3)ncc21 (configuration not stated),x,x,x,x,n,x
COc1ccc(CCN(C(=O)C(F)(F)F)C(C(=O)NC2CCCCC2)c2ccc(C)s2)cc1OC (configuration not stated),12µM,n,9.2µM,n,n,n
O=C(Cn1ccc2cc(Cl)ccc21)Nc1ccc(O)cc1,x,x,x,x,n,x
CCCCc1ccc(NC(=S)NCCCO)cc1,x,x,x,x,n,x
CN1C(=O)c2cccn2CC1C(=O)NCc1ccccc1 (configuration not stated),x,x,x,x,n,x
C=CCN1/C(=C(\C#N)C2=NS(=O)(=O)c3ccccc32)N(C)c2ccccc21,n,13µM,n,7.1µM,n,n
O=C(N[C@@H]1CN(Cc2ccc(F)cc2Cl)C[C@H]1CO)C1CCC1,x,x,x,x,n,x
COc1ccccc1N1CCN(C(=O)c2cc(-c3ccc(Cl)cc3)on2)CC1,22.4µM,n,u,n,n,n
SMILES,DT40 TDP1 CPT,HT1080-NT tox,TDP1 cell noCPT,HT1080 IDH1KD tx,ALOX12 inh,IL1B secr inh
Cc1ccc(NC(=O)c2cccc(N(C)C)c2)c(C)c1,x,x,x,x,n,x
O=C(Nc1ccc(-c2noc(CCc3ccccc3)n2)cc1)c1cccnc1,18.4µM,u,11.6µM,u,n,u
COC(=O)c1c(C)oc2ccc(N(C(=O)c3ccncc3)S(=O)(=O)c3cc(C)ccc3C)cc12,x,x,x,x,n,x
CN(C)C(=O)c1ccc(-c2nccc(NCc3ccccc3)n2)cc1,u,x,n,x,45µM,x
O=C(Cn1cnc2c(nnn2-c2ccc(F)cc2)c1=O)NCc1ccco1,u,n,n,n,n,n
O=C(c1ccco1)N1CCN(c2ncccn2)CC1,n,n,n,n,n,n
CC(C)Oc1ccc(CNC(=O)c2ccc(Cn3c(=O)c4cccn4c4cccnc43)cc2)cc1,u,x,0.461µM,x,n,x
CCCc1ccc(-c2c(C)sc(NC(=O)c3ccc(C)s3)c2C#N)cc1,x,x,x,x,n,x
COc1ccccc1CC(=O)Nc1ccc(-c2noc(COc3ccc(Br)cc3)n2)cc1,n,u,n,u,n,n
O=C(Nc1c2c(nn1-c1ccc(Cl)cc1)CS(=O)(=O)C2)c1ccccc1F,u,x,u,x,n,x
Cc1ccccc1NC1=NC(=S)N(c2ccccc2)C12CCCCC2,18µM,n,u,n,n,n
Cc1ccc(S(=O)(=O)NCCS(=O)(=O)N2CCN(c3ccc(F)cc3)CC2)cc1,u,n,11.6µM,n,x,n
CNC(=S)N1CCN(c2nc(-c3cccc(OC)c3)cs2)CC1,u,n,u,n,n,n
CCCCC1=CC2=C(c3ccco3)C(=O)C(C)(OC(=O)c3ccc(OC)cc3)C(=O)C2=CN1c1ccccc1 (configuration not stated),23.1µM,n,u,n,x,n
CCCCOC(=O)c1cc2c(cn1)[nH]c1ccccc12,21µM!,x,18µM,x,n,x
COCCOCC(=O)N1CCCCCC1c1nnc(-c2ccccc2)o1 (configuration not stated),x,x,x,x,n,x
CC(=O)N[C@@H](C)c1nc2ccccc2n1CCCN1CCN(c2nc(-c3ccc(C)cc3)cs2)CC1,1µM,n,1µM,n,n,n
Cc1cc(C)nc(SCC(=O)Nc2ccccc2C(N)=O)n1,x,x,x,x,50.1µM,x
COC(=O)c1[nH]c(C)c(/C(O)=C2\C(=O)C(=O)N(CCCn3ccnc3)C2c2cccnc2)c1C (configuration not stated),x,x,x,x,n,x

# Bioassay records as filed in PubChem BioAssay.
